Measurements reported in the supplement of paper PMC3334620.
Over roughly 33,000 sequences, “E-score (-0.5 to 0.5)” has its median near -0.036; the highest 2% begin near 0.37. Shown is part of a subset that was picked to be rich in the highest values.

target: T1, Yer064c (UniProt P40041); test: PBM E-score (8-mer binding enrichment) (E-score (-0.5 to 0.5)); higher = stronger / more preferred TF binding; conditions: protein concentration: 200 nM; construct: GST-full length
T1 sequence: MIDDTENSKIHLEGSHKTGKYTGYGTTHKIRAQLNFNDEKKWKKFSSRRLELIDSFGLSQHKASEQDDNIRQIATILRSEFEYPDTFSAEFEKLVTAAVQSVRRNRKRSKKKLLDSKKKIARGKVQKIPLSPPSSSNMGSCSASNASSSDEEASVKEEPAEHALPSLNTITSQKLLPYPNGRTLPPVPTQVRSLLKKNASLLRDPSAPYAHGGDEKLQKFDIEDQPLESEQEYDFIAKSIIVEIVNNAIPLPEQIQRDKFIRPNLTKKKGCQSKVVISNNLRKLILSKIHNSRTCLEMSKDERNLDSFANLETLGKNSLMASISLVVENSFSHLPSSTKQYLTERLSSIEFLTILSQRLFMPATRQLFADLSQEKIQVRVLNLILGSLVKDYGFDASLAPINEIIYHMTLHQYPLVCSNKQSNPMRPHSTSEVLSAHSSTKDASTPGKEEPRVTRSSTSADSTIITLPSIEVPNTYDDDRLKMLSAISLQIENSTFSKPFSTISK
In short: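 PURExpress in vitro transcription/translation supplied GST-tagged yeast transcription factors, either full-length or DNA-binding domain. Applied at about 100-200 nM to universal all-10-mer Agilent arrays double-stranded by primer extension, the bound protein was detected with fluorescent anti-GST. E-scores, modified Wilcoxon-Mann-Whitney statistics, were given by the Universal PBM Analysis Suite to ungapped eight-base words pooled with their reverse complements after masliner normalisation.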

Sequence | PBM E-score
ACCAGCGG | -0.133
TACTAGCA | 0.0217
GCCGTCGA | -0.0942
CGACTCCC | 0.404
GGAGTCAC | 0.485
ACGTAGTA | -0.0277
GCGTCAAC | -0.156
CCCGACTC | 0.389
AAGTCTCA | 0.239
CGCAGTCA | 0.422
AATCCGGG | -0.239
CATGATTA | 0.453
CCGTCATC | -0.098
ATCGACTC | 0.304
AATCACAA | 0.362
CGATGTAC | -0.0701
CATTCAAC | 0.0337
ATGCACCC | -0.0692
ATGTAACG | -0.038
CTTGAGAA | 0.136
AGAGAACA | -0.0209
CCAATCAC | 0.182

Sequence | PBM E-score
GGAAGTCA | 0.426
CCTAATCA | 0.376
CCTAATCG | 0.0953
GACTACCA | 0.413
GACCGGTC | -0.369
AACAACCA | 0.13
ACAGAGTG | 0.0565
TGTCAGAA | -0.00325
AATAGCTA | -0.0209
CTCGAGTA | 0.109
CGTCAGTA | 0.0514
CGTCAGAG | -0.136
AGTCGTCG | 0.375
ATCCAAAC | 0.00765
GAAGAGTC | 0.426
AAAAGTCT | 0.0759
GTTAGTCA | 0.49
GACTTATC | 0.307
AAGACTCG | 0.373
ATGGGGCG | -0.111
GAAGACCC | -0.0698
GACTTATA | 0.387

Sequence | PBM E-score
GTACTCAC | 0.387
TAGAGTGA | 0.171
AGTAAGTC | 0.354
TATAATGA | 0.256
ACGGCCTC | -0.163
CTTTAGAC | 0.108
CCGTCACA | -0.22
ATGAGATA | 0.0605
CGGAATTA | -0.0336
AGATTTAA | 0.2
CCGCGATA | -0.0471
AGACTGAA | 0.241
AAGGACTC | 0.39
GTAAGTGA | 0.131
AGGTCTTA | 0.0474
AAAGTGAG | 0.188
CGTTATCC | -0.11
AGGTCATA | 0.171
CAAGCCAG | -0.139
CTCTAGGA | 0.0144
AACAGTCG | 0.209
CACCCATC | 0.102

Sequence | PBM E-score
CCGTAATA | 0.0217
ACTTATCG | 0.0591
GGTGATAA | -0.111
AATACCAA | -0.0127
AGTAATCA | 0.415
GGTGAAAA | -0.106
CCGAGTCC | 0.195
TGAGGAAA | -0.0935
GGTCTTAC | 0.131
CCAGAGGC | -0.335
GATGGCTA | 0.359
AATCAGCT | 0.389
GTCCGCAA | 0.00032
GTGTGCGA | 0.0296
AGGACTAA | 0.405
ATGGCTCC | 0.256
GGCCGTCA | -0.262
AGCGGAAG | -0.191
AGGTAGTG | -0.0767
AAATCAGC | 0.227
